# Bioassay records deposited in PubChem by National Center for Advancing Translational Sciences (NCATS).
# Most compounds without a hit are left out; they make up all but 21% or so of the library.
# NS1 inh: qHTS Assay for Inhibitors of Influenza NS1 Protein Function | Potency, µM (highest dose often 46.1 µM), for the others: at the highest dose activity, positive = more growth | 270,000 tested, 0.4% active | AID 2326, 2010; calls by dose curve; note: potency is the fitted concentration of half-maximal effect; actives are rising curves; nearly all actives have a fitted effect of over 50% in size
#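 A cell-based growth assay was used: compounds that relieve NS1-induced slow growth of budding yeast raise OD600. Assay medium was yeast nitrogen base with ammonium sulphate and -URA supplement, pH 6.0, with 2% galactose.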
# Shiga inhibitor: A qHTS for Small Molecule Inhibitors of Shiga Toxin; Vero cells, Shiga toxin protein synthesis inhibition reporter; inhibition, % at 38.7 µM; 290,000 tested, 9.2% active; AID 2315, 2010; in the data active = inhibition mostly above about 28%, no sharp cut-off; inactive = mostly below about 43%; note: 0% is about no effect
# Pf growth 48h: Primary qHTS for delayed death inhibitors of the malarial parasite plastid, 48 hour incubation | P. falciparum luciferase growth in erythrocytes, 48 h | Potency, µM (series often up to 28.7 µM), without a hit: top-dose activity change, negative = inhibition, hits mostly inhibitors | 310,000 tested, 5.9% active | AID 504832, 2011; note: potency is the fitted concentration of half-maximal effect; % is set by controls: 0 for no effect and ±100 for the full control effect
#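 Erythrocytes infected with P. falciparum carrying an integrated firefly luciferase reporter (2% hematocrit, 0.1% parasitemia final) were exposed to compounds in RPMI 1640 with 0.5% Albumax at 37 C, 5% CO2. Growth inhibition was scored as reduced luminescence.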
# Giardia FBPA inh: qHTS Assay for Inhibitors of Fructose-1,6-bisphosphate Aldolase from Giardia Lamblia. purified Giardia FBPA. Potency, µM (top dose mostly 59.6 µM), without a hit: at the top dose activity, negative = inhibition, actives largely listed as inhibitors. 290,000 tested, 0.71% active. AID 2451, 2010; note: potency is the fitted concentration of half-maximal effect; % is set by controls: 0 for no effect and ±100 for the full control effect; nearly all actives have a fitted effect of over 55% in size
# Target sequence (A8B2U2 whole entry, looked up): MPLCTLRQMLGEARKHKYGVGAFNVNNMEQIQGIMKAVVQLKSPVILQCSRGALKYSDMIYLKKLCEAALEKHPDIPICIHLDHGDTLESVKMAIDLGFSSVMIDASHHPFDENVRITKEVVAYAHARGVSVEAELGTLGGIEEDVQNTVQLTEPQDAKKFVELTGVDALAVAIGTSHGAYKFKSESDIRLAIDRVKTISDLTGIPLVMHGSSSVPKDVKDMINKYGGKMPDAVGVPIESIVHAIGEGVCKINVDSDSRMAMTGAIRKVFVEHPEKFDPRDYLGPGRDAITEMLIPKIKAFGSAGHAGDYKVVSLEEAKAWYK
#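 40 nM FBPA preincubated 10 min at RT with compound (up to 57.5 uM final), then substrate plus GAPDH/TPI/NAD/arsenate coupling and diaphorase/resazurin added. Fluorescence read after 20 min at RT, 525/598 nm.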
# Pf growth 96h: Primary qHTS for delayed death inhibitors of the malarial parasite plastid, 96 hour incubation. P. falciparum luciferase reporter growth, 96 h. Potency, µM (titrated, usually from 28.7 µM), inactives show at the top dose activity change, negative = inhibition, usual class: inhibitors. 320,000 tested, 6.9% active; note: potency is the fitted concentration of half-maximal effect; % is set by controls: 0 for no effect and ±100 for the full control effect
#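 Plates of compound plus infected erythrocytes (2% hematocrit, 0.05% parasitemia final) incubate 96 hours, 37 C, 5% CO2. Detection reagent added; reduced luminescence from the parasites' luciferase reporter flags inhibition.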
# CHX counter: Cycloheximide Counterscreen for Small Molecule Inhibitors of Shiga Toxin; max response, %; cell reporter, cycloheximide protein synthesis inhibition counterscreen; 300,000 tested, 12% active; in the data active = max response mostly above about 13%, no sharp cut-off; inactive = mostly below about 14%; note: read at 38.3 µM for the half of the compounds with a filed dose; 0% is about no effect
# Numbers without * were called inactive; ? = inconclusive; . = no result given; [ ] = another dose, or the depositor's remark. Unless noted, calls come from the whole dose curve; as a rule, active = well fitted curve in the direction sought with a large enough effect; inconclusive = small, poorly fitted or top-dose-only effect, or another doubt; inactive = no such curve, though single readings can be large; an effect the other way counts as inactive or inconclusive.
SMILES,NS1 inh,Shiga inhibitor,Pf growth 48h,Giardia FBPA inh,Pf growth 96h,CHX counter
Cc1ccc(COn2nnc3ccc(S(=O)(=O)N4CCOCC4)cc32)cc1,.,.,-12%,.,?,.
CCN(CC)S(=O)(=O)c1ccc(N2CCOCC2)c(NS(=O)(=O)c2cc(C(C)(C)C)ccc2C)c1,?,-6,0.083µM*,-4%,?,-2
CC(=O)Nc1ccc(-c2ccnc(-c3ccc(NC(C)=O)cc3)n2)cc1,2%,23,-8%,2%,2%,-3
CN=C(C)/C(C(=O)OC)=C(/O)c1ccc(Cl)cc1Cl,-3%,-7,29%,8%,34%,1
CCC1=C(C[C@H]2NCCc3cc(OC)c(OC)cc32)C[C@H]2c3ccccc3CCN2C1,-6%,.,.,.,.,.
COc1cccc(OC)c1C(=O)Nc1ccccc1N1CCCCC1,-57%,-20,?,11%,39%,-1
COc1ccccc1N1CCN(C(=O)C(Sc2ccccc2)c2ccccc2)CC1 (stereo unspecified),-5%,-2,13µM*,9%,7%,-1
O=C(N/N=C/c1ccccc1O)C1SCCCS1,.,40,?,13%,?,26*
NC(=O)c1cc(Cc2ccccc2)sc1NC(=O)c1ccco1,-29%,78*,51%,3%,.,47*
COc1ccc(NC(=O)c2oc3ccccc3c2NC(=O)c2ccco2)cc1,-38%,35*,?,-7%,1%,47*
O=C(COC(=O)c1ccccc1[N+](=O)[O-])c1ccc(C2CCCCC2)cc1,?,71*,18%,-4%,-2%,60*
COc1cccc(/C=N/NC(=O)c2ccc3nc[nH]c3c2)c1,4%,37,52%,-6%,50%,6
CCN(CC)S(=O)(=O)c1ccc(N2CCCCC2)c(NC(=O)/C=C/c2cc(OC)c(OC)c(OC)c2)c1,?,-4,?,6%,10µM*,-1
COc1ccc(-n2c(Cc3cccn3C)nnc2SCC(=O)Nc2ccccc2OC)cc1,-6%,-8,13µM*,-2%,?,-1
COC(=O)[C@@]1(Cc2ccccc2)[C@H]2c3cc(C(=O)N4CCCC4)n(Cc4c(CO)[nH]cc(C)c4=O)c3C[C@H]2CN1C(=O)c1ccccc1,.,.,.,-1%,.,.
CCCCC(=O)Nc1ccc(C(=O)Nc2ccc3c(c2)OCO3)cc1,12%,53,3%,-3%,.,9
CCc1cc2c(cc3c(=O)n(CC(=O)N4CCN(C)CC4)ncn32)s1,10%,-5,21%,.,?,-6
Cc1nn(-c2ccccc2)c(C)c1/C=N/NC(=O)c1cccs1,-7%,26,?,3%,?,15*
COc1ccc(CCC(=O)N2CCN(S(=O)(=O)c3ccc(OC(F)(F)F)cc3)CC2)cc1,.,.,9.3µM*,.,12µM*,.
COc1ccccc1N1CCN(C(=O)c2ccc(C(C)(C)C)cc2)CC1,-39%,-2,?,-3%,.,-2
O=C1C2=CC[C@H]3C(=O)N(c4cccc(Oc5ccccc5)c4)C(=O)[C@@H]3[C@@H]2[C@H](O)[C@@H]2O[C@H]12,.,.,.,0%[12.9 µM],.,.
O=C(NNC(=O)c1cnccn1)c1ccc(Cl)c(Cl)c1,-34%,-2,?,.,3.7µM*,12
O=C(CCSCc1ccccc1)Nc1ccc2c(c1)OCCO2,-9%,48*,101%,-3%,59%,59*
CCC1=C(c2cc(OC)c(OC)c(OC)c2)C2(CCCC2)C(=O)O1,-14%,-3,-25%,5%,?,-2
CC(/C=N/NC(=O)c1cc(-c2cccnc2)nc2c1c(C)nn2-c1ccccc1)=C\c1ccccc1,5%,-2,?,5%,2.9µM*,11
SMILES,NS1 inh,Shiga inhibitor,Pf growth 48h,Giardia FBPA inh,Pf growth 96h,CHX counter
COc1ccc(C(CCN2CCOCC2)c2c(OC)cc(OC)c3c(C)cc(=O)oc23)cc1 (stereo unspecified),2%,-10,?,4%,?,-6
c1ccc(Sc2ncnc3c2oc2ccccc23)cc1,-6%,81*,105%,1%,30%,33*
COc1cc(CN2CCCC(C(=O)c3ccccc3SC)C2)cc(OC)c1 (stereo unspecified),7%,-10,0%,2%,12µM*,-6
Cn1cccc1-c1nc2ccc([N+](=O)[O-])cc2[nH]1,-4%,40*,93%,-27%,171%,33*
COc1cccc(C(=O)NC23CC4CC(CC(C4)C2)C3)c1,-20%,18,39%,8%,-20%,15*
O=C(NCc1ccc(Cl)cc1)c1ccc(CNc2c(N3CCCC3)c(=O)c2=O)cc1,-2%,10,-16%,3%,?,-3
CCCS(=O)(=O)N1CCN(Cc2ccc3c(c2)c2ccccc2n3CC)CC1,-19%,-12,9.3µM*,?,35%,-1
CCOC(=O)c1sc(NC(=O)CNCc2ccccn2)c(C(=O)OCC)c1C,2%,-15,1µM*,0%,0.41µM*,6
COc1ccc(OC)c(CCNC(=O)c2ccc(CS(=O)Cc3cccc(Cl)c3)o2)c1 (stereo unspecified),-1%,0,?,-5%,4.1µM*,2
O=C(NC1(O)C(=O)c2ccccc2C1=O)c1c(Cl)cccc1Cl,-51%,-6,2.9µM*,?,33%,-4
CCCC[C@H](CC)CN=C(N)NC(N)=NCCCCCCN=C(N)NC(N)=NC[C@@H](CC)CCCC,.,.,.,0%[21.7 µM],.,.
O=C(c1ccc([N+](=O)[O-])o1)N1CCc2ccccc21,-68%,38*,?,-1%,?,14*
CCc1ccccc1Nc1nc(N)nc(CSCC(=O)Nc2ccc(C)c(C)c2)n1,6%,-15,0%,6%,?,-2
OC(CN1CCOCC1)(c1ccccc1)c1ccccn1 (stereo unspecified),2%,-2,17%,4%,3%,3
CC1CCCC(C)N1C(=O)COC(=O)c1ccc(F)c(S(=O)(=O)N2CCOCC2)c1 (stereo unspecified),3%,-3,-3%,.,-12%,1
CCc1ccc(OCC(=O)Nc2ccncc2)c(Br)c1,-78%,.,68%,5%,-17%,30*
COC(=O)c1ccc(C(NC(=O)OCc2ccccc2)/C(=C/[C@@H](C)C(=O)NCCc2c[nH]c3ccccc23)c2cccnc2)cc1 (stereo partly specified),.,.,.,-1%,.,.
CCN(/N=C/C=C/c1ccccc1)c1cc(=O)n(C)c(=O)[nH]1,3%,13,?,?,7.4µM*,0
CN(CC[C@@H](Oc1ccc(C(F)(F)F)cc1)c1ccccc1)CC(=O)O,.,-6,.,-10%,.,-5
CN(CCNC(=O)c1ccc(CS(=O)(=O)c2c(Cl)cccc2Cl)o1)CCc1ccccc1,5%,-9,?,-1%,18%,1
CN(C)CC(C)(C)CNS(=O)(=O)c1ccc(Cl)s1,.,-1,?,4%,-2%[5.75 µM],-2
